Common to all, as to conditions: mRNA level, 48 h; actives raise or lower the signal
Read-out in test [1]: Glutathione S-transferase M3 (GSTM3), GSTM3 (gene 2947)
Nature of the test: LTEA_HepaRG_GSTM3: Life Technologies and Expression Analysis (LTEA) Assay for Glutathione S-transferase M3 (GSTM3) using HepaRG (AID 2283501). The method in brief: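 HepaRG, plated 48 h, then serum-free induction medium; test chemical 48 h, duplicate; 100 uM top, half-log x8, 0.5% DMSO. Read-out: GSTM3 mRNA (TaqMan qRT-PCR, Fluidigm array). Bidirectional fit vs DMSO.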

Read-out in test [2]: Heat shock 70 kDa protein 1 (HSPA1A), gene 3303
Nature of the test: LTEA_HepaRG_HSPA1A: Life Technologies and Expression Analysis (LTEA) Assay for Heat shock 70 kDa protein 1 (HSPA1A) using HepaRG (AID 2283502). The method in brief: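 Readout is HSPA1A transcript level by microfluidic qRT-PCR, normalized to three housekeeping genes and analysed for gain or loss of signal relative to 0.5% DMSO. Human HepaRG cultures received test chemicals for 48 h at up to 100 uM.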

Read-out in test [3]: Hypoxia-inducible factor 1-alpha (Homo sapiens) (UniProt Q16665)
The experiment in a line: LTEA_HepaRG_HIF1A: Life Technologies and Expression Analysis (LTEA) Assay for Hypoxia-inducible factor 1 (HIF1A) Trancription factor using HepaRG (AID 2283503). The method in brief: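 Differentiated HepaRG cells in serum-free induction medium exposed 48 h, in duplicate, to 8-point half-log series from 100 uM in 0.5% DMSO. HIF1A mRNA measured by TaqMan qRT-PCR, normalized to ACTB/GAPDH/POLR2A, fitted bidirectionally versus DMSO.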

Read-out in test [4]: 3-Hydroxy-3-Methylglutaryl-CoA Synthase 2 (HMGCS2), HMGCS2 (gene 3158)
Nature of the test: LTEA_HepaRG_HMGCS2: Life Technologies and Expression Analysis (LTEA) Assay for 3-Hydroxy-3-Methylglutaryl-CoA Synthase 2 (HMGCS2) using HepaRG (AID 2283504). In short, it runs like this: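 HepaRG, plated 48 h then switched to serum-free induction media; cmpd 8-pt, max 100 uM, 1/2-log, 0.5% DMSO, n=2, 48 h. HMGCS2 mRNA by Fluidigm TaqMan qRT-PCR, ACTB/GAPDH/POLR2A norm; bidirectional fit vs DMSO.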

Read-out in test [5]: HGF (gene 3082)
Nature of the test: LTEA_HepaRG_HGF: Life Technologies and Expression Analysis (LTEA) Assay for Hepatocyte Growth Facto (HGF) using HepaRG (AID 2283505). The method in brief: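 Read-out is HGF transcript level by qRT-PCR, normalized to three housekeeping genes, fitted bidirectionally against 0.5% DMSO vehicle. Human HepaRG cells received test chemicals for 48 h at up to 100 uM.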

Read-out in test [6]: Insulin Like Growth Factor 1 (IGF1), IGF1 (gene 3479)
Nature of the test: LTEA_HepaRG_IGF1: Life Technologies and Expression Analysis (LTEA) Assay for Insulin Like Growth Factor 1 (IGF1) using HepaRG (AID 2283506). The method in brief: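 HepaRG, plated 48 h, then switched to serum-free induction media; test chemical 8-pt half-log from 100 uM (0.5% DMSO), duplicate, 48 h. Lysis in RLT, TaqMan qRT-PCR, norm. ACTB/GAPDH/POLR2A. Bidirectional fit vs DMSO.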

Read-out in test [7]: Intercellular Adhesion Molecule 1 (ICAM1), ICAM1 (gene 3383)
Nature of the test: LTEA_HepaRG_ICAM1: Life Technologies and Expression Analysis (LTEA) Assay for Intercellular Adhesion Molecule 1 (ICAM1) using HepaRG (AID 2283507). The method in brief: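 Readout is qRT-PCR mRNA level, normalized to three housekeeping genes and fitted bidirectionally against 0.5% DMSO vehicle. Human HepaRG cultures received compound for 48 h, top concentration 100 uM with half-log dilutions.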

Read-out in test [8]: Insulin-like growth factor-binding protein 1 (IGFBP1), IGFBP1 (gene 3484)
Nature of the test: LTEA_HepaRG_IGFBP1: Life Technologies and Expression Analysis (LTEA) Assay for Insulin-like growth factor-binding protein 1 (IGFBP1) using HepaRG (AID 2283508). In short, it runs like this:
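Thawed HepaRG cells are plated for 48 h, switched to serum-free induction medium, then dosed in duplicate for another 48 h (100 uM top, half-log steps). Lysates in RLT go to qRT-PCR, and gain or loss of signal is fitted relative to vehicle.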

Read-out in test [9]: Potassium channel subfamily K member 1 (KCNK1), KCNK1 (gene 3775)
Nature of the test: LTEA_HepaRG_KCNK1: Life Technologies and Expression Analysis (LTEA) Assay for Potassium channel subfamily K member 1 (KCNK1) using HepaRG (AID 2283511). The method in brief:
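Differentiated human HepaRG cells in serum-free induction medium were exposed in duplicate for 48 h to 8 half-log concentrations up to 100 uM in 0.5% DMSO. KCNK1 mRNA was measured by TaqMan qRT-PCR, normalized to ACTB, GAPDH and POLR2A, and fitted bidirectionally versus DMSO.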

Read-out in test [10]: Keratin 19 (KRT19), KRT19 (gene 3880)
Nature of the test: LTEA_HepaRG_KRT19: Life Technologies and Expression Analysis (LTEA) Assay for Keratin 19 (KRT19) using HepaRG (AID 2283512). The method in brief:
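KRT19 transcript levels, measured by Fluidigm qRT-PCR against three housekeeping genes, are fitted for gain or loss of signal relative to DMSO. Human HepaRG cells receive test chemicals (top 100 uM, half-log steps, 0.5% DMSO) for 48 hours.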

Read-out in test [11]: JUN Transcription Factor, JUN (gene 3725)
The experiment in a line: LTEA_HepaRG_JUN: Life Technologies and Expression Analysis (LTEA) Assay for JUN Transcription Factor using HepaRG (AID 2283513). In short, it runs like this:
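Cells plated 48 h, medium switched to serum-free induction medium, then dosed 48 h (100 uM top, half-log dilutions, 0.5% DMSO). RNA isolated; JUN measured by qRT-PCR against three housekeeping genes; gain or loss fitted relative to DMSO.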

Read-out in test [12]: Lipase C (LIPC), LIPC (gene 3990)
Nature of the test: LTEA_HepaRG_LIPC: Life Technologies and Expression Analysis (LTEA) Assay for Lipase C (LIPC) using HepaRG (AID 2283514). In short, it runs like this: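 Differentiated human HepaRG cells in serum-free induction medium were exposed in duplicate for 48 h to eight concentrations (top 100 uM, half-log steps, 0.5% DMSO). LIPC mRNA was quantified by TaqMan qRT-PCR, normalized to ACTB, GAPDH and POLR2A, with bidirectional fitting versus DMSO.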

Read-out in test [13]: Lipoprotein lipase (LPL), LPL (gene 4023)
The experiment in a line: LTEA_HepaRG_LPL: Life Technologies and Expression Analysis (LTEA) Assay for Lipoprotein lipase (LPL) using HepaRG (AID 2283515). The method in brief: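 Differentiated human HepaRG cells in serum-free induction medium were exposed in duplicate for 48 h to eight half-log concentrations (top 100 uM) in 0.5% DMSO. LPL mRNA was quantified by TaqMan qRT-PCR, normalized to ACTB, GAPDH and POLR2A.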

Read-out in test [14]: MicroRNA 122 (MIR122), gene 406906
Nature of the test: LTEA_HepaRG_MIR122: Life Technologies and Expression Analysis (LTEA) Assay for MicroRNA 122 (MIR122) using HepaRG (AID 2283516). Also: the transcript read is the microRNA miR-122. The method in brief:
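HepaRG plated 48 h, switched to serum-free induction medium, then treated in duplicate for 48 h (100 uM top, half-log steps, 0.5% DMSO vehicle). RNA isolated, qRT-PCR performed, concentration-response fitted both directions relative to DMSO.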

Read-out in test [15]: matrix metalloproteinase-10 (MMP10), MMP10 (gene 4319)
The experiment in a line: LTEA_HepaRG_MMP10: Life Technologies and Expression Analysis (LTEA) Assay for matrix metalloproteinase-10 (MMP10) using HepaRG (AID 2283517). The method in brief: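 HepaRG, collagen I, ~100,000 cells/well; serum-free induction medium; 48 h exposure, duplicate, 8-pt half-log to 100 uM, 0.5% DMSO. Readout: TaqMan qRT-PCR, normalized to ACTB/GAPDH/POLR2A; bidirectional fit vs DMSO.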

Read-out in test [16]: MYC, MYC (gene 4609)
The experiment in a line: LTEA_HepaRG_MYC: Life Technologies and Expression Analysis (LTEA) Assay for MYC using HepaRG (AID 2283518). In short, it runs like this: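 HepaRG, ~100,000 cells/well, collagen I; 48 h plating; serum-free induction medium; 48 h dosing, duplicate, 100 uM top, half-log, 0.5% DMSO; total RNA → qRT-PCR MYC; gain/loss fit vs DMSO.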

Read-out in test [17]: matrix metalloproteinase-3 (MMP3), MMP3 (gene 4314)
The experiment in a line: LTEA_HepaRG_MMP3: Life Technologies and Expression Analysis (LTEA) Assay for matrix metalloproteinase-3 (MMP3) using HepaRG (AID 2283519). In short, it runs like this: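 Differentiated human HepaRG cells, plated 48 h on collagen I, were exposed in duplicate for 48 h in serum-free induction medium to eight half-log concentrations up to 100 uM in 0.5% DMSO. MMP3 mRNA was quantified by TaqMan qRT-PCR, normalised to ACTB, GAPDH and POLR2A.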

Read-out in test [18]: Paternally Expressed 10 (PEG10), PEG10 (gene 23089)
Nature of the test: LTEA_HepaRG_PEG10: Life Technologies and Expression Analysis (LTEA) Assay for Paternally Expressed 10 (PEG10) using HepaRG (AID 2283520). The method in brief: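 HepaRG, 48 h post-plating → serum-free induction medium → 48 h chemical exposure (duplicate, 8-pt, max 100 uM, half-log, 0.5% DMSO) → lysis in RLT → TaqMan qRT-PCR for PEG10, ACTB/GAPDH/POLR2A normalisation.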

Read-out in test [19]: Interleukin 6 (IL6), IL6 (gene 3569)
Nature of the test: LTEA_HepaRG_IL6: Life Technologies and Expression Analysis (LTEA) Assay for Interleukin 6 (IL6) using HepaRG (AID 2283509). In short, it runs like this:
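Differentiated human HepaRG cells, plated 48 h then switched to serum-free induction medium, were exposed in duplicate for 48 h to eight half-log concentrations up to 100 uM in 0.5% DMSO. IL6 mRNA measured by qRT-PCR, normalized to ACTB/GAPDH/POLR2A.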

Read-out in test [20]: Interleukin 6 Receptor (IL6R), IL6R (gene 3570)
The experiment in a line: LTEA_HepaRG_IL6R: Life Technologies and Expression Analysis (LTEA) Assay for Interleukin 6 Receptor (IL6R) using HepaRG (AID 2283510). The method in brief:
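Readout is IL6R transcript level by TaqMan qRT-PCR, normalized to three housekeeping genes and fitted bidirectionally against 0.5% DMSO controls. Human HepaRG cells received chemicals for 48 h in serum-free induction medium, highest concentration 100 uM.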

These results are taken from PubChem BioAssay (EPA / NIEHS).

Active and inactive are the calls of the source. The calls were made as follows: active = hit-call score of the fitted dose curve at least 0.9, where 1 is the maximum; inactive = score below 0.9.

Sequence of Hypoxia-inducible factor 1-alpha (Homo sapiens) (Q16665 whole entry, looked up): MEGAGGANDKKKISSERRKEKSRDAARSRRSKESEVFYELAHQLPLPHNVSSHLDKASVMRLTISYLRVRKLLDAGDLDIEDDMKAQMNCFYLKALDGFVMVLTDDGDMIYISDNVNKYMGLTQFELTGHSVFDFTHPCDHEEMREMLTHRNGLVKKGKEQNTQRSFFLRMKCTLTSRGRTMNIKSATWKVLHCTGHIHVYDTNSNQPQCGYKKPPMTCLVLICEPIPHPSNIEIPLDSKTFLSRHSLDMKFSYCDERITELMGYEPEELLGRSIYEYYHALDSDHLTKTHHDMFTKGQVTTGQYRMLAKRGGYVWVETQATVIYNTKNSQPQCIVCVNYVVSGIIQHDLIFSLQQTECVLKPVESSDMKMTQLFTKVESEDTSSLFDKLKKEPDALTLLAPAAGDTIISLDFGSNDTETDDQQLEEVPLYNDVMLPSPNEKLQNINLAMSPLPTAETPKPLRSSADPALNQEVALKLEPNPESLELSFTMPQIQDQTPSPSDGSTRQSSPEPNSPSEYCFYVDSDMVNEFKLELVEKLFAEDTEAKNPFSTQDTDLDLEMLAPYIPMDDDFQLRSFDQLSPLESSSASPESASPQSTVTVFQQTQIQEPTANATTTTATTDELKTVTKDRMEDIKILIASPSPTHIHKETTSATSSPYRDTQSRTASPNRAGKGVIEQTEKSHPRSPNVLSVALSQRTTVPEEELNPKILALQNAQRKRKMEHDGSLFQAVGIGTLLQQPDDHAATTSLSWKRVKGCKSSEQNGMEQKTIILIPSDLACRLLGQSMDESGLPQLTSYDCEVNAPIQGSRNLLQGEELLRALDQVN

With `CCCCCOC(=O)c1ccccc1C(=O)OCCCCC`, the molecule was called inactive in test [1], in test [2], in test [3], in [4], in test [5] and in [6]. The outcome in [7], in test [8], in test [9], in [10], in test [11] and in test [12] was inactive. Also, the molecule was called inactive in test [13], in test [14], in [15], in test [16], in test [17] and in test [18].

`CCCCCCCCCCCCCN1CC(C)OC(C)C1` (centres undefined): the molecule was called inactive in test [1], in [2], in test [3], in [4], in test [5] and in test [6]. The molecule was called inactive in test [7], in test [8], in test [9], in test [10], in [11] and in [12]. Moreover, the result in test [13], in test [14], in test [15], in test [16], in [17] and in [18] was inactive.

For orientation: AC50 means the midpoint of the concentration-response curve, whichever way the signal moves. As to `Oc1ccc2ccc3cccc4ccc1c2c34`, the outcome in [1], in [2], in test [3], in test [4], in [5] and in test [6] was inactive. Moreover, the outcome in [8], in test [19], in [20], in [9], in [11] and in [12] was inactive. The outcome in test [13], in test [14], in test [15], in [16] and in [18] was inactive. Further, in test [10], the AC50 was 8.53 µM (active).
